High-throughput results: PubChem, National Center for Advancing Translational Sciences (NCATS)
Pf Dd2 inh – qHTS Primary assay for Inhibitors of Plasmodium falciparum Dd2 growth in vitro. Potency, µM (titrated, usually from 28.9 µM), usual class: inhibitors. P. falciparum Dd2 growth, SYBR Green, 72 h. AID 1347417, 2020. 120,000 tested, 4.3% active; active means well fitted inhibition curve with a large enough effect; further: nearly all actives have a fitted effect of over 65% in size
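Readout: SYBR Green fluorescence, 485 nm excitation, 535 nm emission, after ~16 h lysis at 37C. Before that, Dd2-infected red cells (2.5% hematocrit) grew 72 h with compound, 29 uM top final concentration.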
Hits are given with their value; [ ] = dose if it differs, or a comment. This is one part of a sample in which hits are shown more often than they occur.

What do the screens show for `Cc1cnc(-c2ccccc2)n1CCNC(=O)C1COc2ccccc2O1` (stereo not drawn)?
Pf Dd2 inh: inactive

How did CCCNC(=O)NCCc1ncc(C)n1C(C)C do in these assays?
Pf Dd2 inh: inactive

What do the screens show for `COc1ccc(C(=O)N2CCC(c3nc4ccccc4s3)CC2)cc1Cl`?
Pf Dd2 inh: inactive

What do the screens show for `CC(=O)c1cc(CN2CCCn3nc(CNC(=O)C4CCC4)cc3C2)cs1`?
Pf Dd2 inh: inactive

How did C[C@H](C(=O)N(C)CCC#N)C1CC[C@@]2(C)Cc3sc(NC(=O)c4cccn4C)nc3[C@@H](C)[C@@H]2[C@H]1O (stereo partly drawn) do in these assays?
Pf Dd2 inh: inactive

What do the screens show for `Cc1cnc(CC2CCN(C(=O)Nc3ccccc3F)C2)n1C(C)C` (stereo not drawn)?
Pf Dd2 inh: inactive

How did CC(C)COc1ccc(C(=O)NCC2(N3CCN(C)CC3)CCCCC2)cc1 do in these assays?
Pf Dd2 inh: 10µM

What do the screens show for `Cc1ccc2c(c1)C(C)(c1ccccc1)CC(C)(C)N2C(=O)c1ccc(F)cc1` (stereo not drawn)?
Pf Dd2 inh: 5.6µM

What do the screens show for `Cc1ccc(N2CCC(NC(=O)Cc3ccccc3C)C2=O)cc1` (stereo not drawn)?
Pf Dd2 inh: inactive

Results for CN(C)C(=O)c1cccc2c1CCN2C(=O)c1ccc(F)cc1 ?
Pf Dd2 inh: inactive

Results for CCc1nc2c(c(-c3ccc(O)cc3)n1)CCN(C(=O)c1ccc(OC)cc1)CC2 ?
Pf Dd2 inh: inactive

How did COc1ccc(Nc2c(-c3cc(Br)ccc3O)nc3ncccn23)cc1OC do in these assays?
Pf Dd2 inh: 1.3µM

Results for CCc1ccccc1N(C)C(=O)c1cc2c(Cl)nc3ccc(C)cc3c2s1 ?
Pf Dd2 inh: inactive[5.79 µM]

Results for CCC1COCCN1Cc1cn(-c2ccccc2)nc1-c1ccc(OC)cc1F (stereo not drawn) ?
Pf Dd2 inh: 12.6µM

Results for O=C(Nc1c(C(=O)N2CCN(c3ccccc3F)CC2)oc2ccccc12)c1ccco1 ?
Pf Dd2 inh: inactive

Results for O=S1(=O)CCC(S(=O)(=O)Nc2ccc(F)cc2)C1 (stereo not drawn) ?
Pf Dd2 inh: inactive

What do the screens show for `O=C1NC(=NC2CCCCC2)C2(CCN([S+](=O)([O-])c3ccsc3)C2)N1c1cccnc1` (stereo not drawn)?
Pf Dd2 inh: inactive

What do the screens show for `Cc1ccc(NC(=O)CN2C(=O)C3(SCC(=O)N3c3ccc(F)c(F)c3)c3ccccc32)c(C)c1` (stereo not drawn)?
Pf Dd2 inh: 14.1µM

Results for Cc1noc(C)c1S(=O)(=O)N1CCCCC1CCn1cccn1 (stereo not drawn) ?
Pf Dd2 inh: inactive

What do the screens show for `COc1ccc(OC)c([S+](=O)([O-])c2nnn3c2nc(NC2CC2)c2ccccc23)c1`?
Pf Dd2 inh: inactive

Results for COC[C@@H]1CN(C(=O)Cc2cc(C)no2)C[C@H]1c1ccncc1 ?
Pf Dd2 inh: inactive

Results for Cc1noc(C)c1S(=O)(=O)N1CCCOCCNC(=O)[C@@H]2CCCC[C@@H]21 ?
Pf Dd2 inh: inactive

What do the screens show for `CC(C)(C)OC(=O)N1CC(Nc2ccc(Oc3ccccc3)cc2)C1`?
Pf Dd2 inh: inactive

How did CCn1ncc(CN2CCCCCCN(C)C(=O)[C@@H]3CCC[C@@H]32)c1C do in these assays?
Pf Dd2 inh: inactive

What do the screens show for `O=C1Nc2ccccc2CC12CCCN2Cc1cccnc1` (stereo not drawn)?
Pf Dd2 inh: inactive

Results for FC(F)(F)Oc1ccc(Nc2cnc3ccc(N4CCOCC4)nn23)cc1 ?
Pf Dd2 inh: 11.2µM

What do the screens show for `COc1ccc(NC(=O)c2c(OC)cc(=O)n3c2CCCC3)cc1`?
Pf Dd2 inh: inactive

How did CCOC(=O)C1(Cc2cccc(OC)c2)CCNCC1 do in these assays?
Pf Dd2 inh: 5.01µM

What do the screens show for `O=C(Cc1cccnc1)N1CCCCCCn2c(nnc2-c2ccc(F)cc2)CC1`?
Pf Dd2 inh: inactive

How did Cc1ccc2c(c1)N(CC(=O)N1[C@@H]3CC[C@H]1CNC(=O)C3)C(=O)CO2 do in these assays?
Pf Dd2 inh: inactive

Results for Cc1nnc(-c2cc(-c3cccc(O)c3)ccn2)n1CCc1ccccc1 ?
Pf Dd2 inh: inactive

How did COc1ccc(OC)c(NC(=O)CC2CCOCC2)c1 do in these assays?
Pf Dd2 inh: inactive

What do the screens show for `CC(C)NC(=O)N1CCC2(CC1)CN(C(=O)NC(C)C)CCO2`?
Pf Dd2 inh: inactive

Results for COc1ccc(F)c(CN2CCC(CO)(CN3CCCC3)CC2)c1 ?
Pf Dd2 inh: inactive

Results for Cn1cnnc1CC1CCN(C(=O)c2cccs2)CC1 ?
Pf Dd2 inh: inactive

How did O=C(CN1C(=O)C2(SCC(=O)N2c2ccc(F)c(F)c2)c2ccccc21)Nc1ccccc1F (stereo not drawn) do in these assays?
Pf Dd2 inh: 12.6µM

What do the screens show for `Cc1cnn(CCC(=O)N2C[C@@H](CO)[C@H](c3nc(C4CC4)no3)C2)c1`?
Pf Dd2 inh: inactive

What do the screens show for `COc1ncccc1-c1nc(-c2c(C)noc2C)cc2c1cc(C)n2C`?
Pf Dd2 inh: inactive

How did Cc1ccc(C(=O)N2CCn3c(nn(-c4ccc(C)cc4)c3=O)C2)cc1 do in these assays?
Pf Dd2 inh: inactive

How did CCC1(C(=O)NCc2ccc(Cl)cc2)CCCCC(=O)N1 (stereo not drawn) do in these assays?
Pf Dd2 inh: inactive

How did O=C(NCc1cccc(C(F)(F)F)c1)C1CN(c2cccc(Cl)c2)C(=O)N1 (stereo not drawn) do in these assays?
Pf Dd2 inh: inactive

Results for Cc1cc(C)n(CCC(=O)NC2CCCN(c3cc(-c4ccc(Cl)cc4)[nH]n3)C2)n1 (stereo not drawn) ?
Pf Dd2 inh: inactive

Results for CCn1ccc(C(=O)N2CCC(c3nn(C)c(=O)n3CCc3ccccc3)CC2)n1 ?
Pf Dd2 inh: inactive

How did Cc1ccc(C)c(S(=O)(=O)c2nnn3c2nc(N2CCCCC2)c2ccccc23)c1 do in these assays?
Pf Dd2 inh: 12.6µM

How did CC(=O)N1CCc2c(sc3c2c(=O)n(Cc2ccccc2)c(=O)n3Cc2ccc(C)cc2)C1 do in these assays?
Pf Dd2 inh: inactive

What do the screens show for `COc1ccc(C2(C(=O)NCCc3ncc(C)n3C3CC3)CC2)cc1`?
Pf Dd2 inh: 2.5µM

How did CN(C)C(=O)c1cc(-c2cnccc2Cl)c2cccn2n1 do in these assays?
Pf Dd2 inh: inactive

Results for c1ccc(Oc2ccccc2-c2cc3c(cn2)CN(Cc2ccncc2)CCN3)cc1 ?
Pf Dd2 inh: 8.9µM

Results for CCN(CCNC(=O)C1Cn2cccc2C(=O)N1)Cc1ccccc1 (stereo not drawn) ?
Pf Dd2 inh: inactive

How did Cc1nc(CN2CCN(CC3(O)CNCCOC3)CC2)cs1 (stereo not drawn) do in these assays?
Pf Dd2 inh: inactive

Results for O=C(Nc1ccccc1)N1CC(Oc2ccc(-c3noc(-c4ccncc4)n3)cc2)C1 ?
Pf Dd2 inh: inactive

How did O=C(CC1CCCC1)N1CCC(Cc2nc(C3CC3)n[nH]2)C1 (stereo not drawn) do in these assays?
Pf Dd2 inh: inactive

How did CCOc1ccc(C2=C(C(C)=O)Sc3nnc(C)n3N2C(C)=O)cc1 do in these assays?
Pf Dd2 inh: 1.1µM
